About 83,000 compounds went through this panel and 20% of them were active in at least one assay; those are over-represented in the sample as a whole.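 Method: cells in 96-well plates; compound added at one concentration; 48 h incubation; percent growth measured; values under 10 scored active.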 Activity calls are given as the source filed them.
system: MDA-MB-468 breast; assay: NCI-60 one-dose screen, 48 h (100 = growth as untreated, 0 = no growth, -100 = all killed); conditions: 10 µM unless noted

Structure (SMILES)	growth
Oc1c(CNCCNCc2cc(Cl)cc(Cc3ccccc3)c2O)cc(Cl)cc1Cc1ccccc1	24.2% (inactive)
COc1cnc2c(c1)C(=O)c1c-2n(CCCN2CCN(CCO)CC2)c(=O)c2cc([N+](=O)[O-])ccc12	76.6% (inactive)
C[C@]12O[C@H](C[C@]1(O)CO)n1c3ccccc3c3c4c(c5c6ccccc6n2c5c31)CNC4=O	-47.5% (active)
CCSc1oc(C)nc1[P+](c1ccccc1)(c1ccccc1)c1ccccc1	-20.3% (active)
COc1cc(Nc2c(C#N)cnc3cc(OCCCN4CCN(C)CC4)c(OC)cc23)c(Cl)cc1Cl	56.2% (inactive)
CCN(CC)C(=O)CC1=C(C)/C(=C/c2[nH]c(-c3ccc[nH]3)cc2OC)N=C1C	29.9% (inactive)
COCc1nc(NS(=O)(=O)c2ccc(N)cc2)nc(C)c1Br	99.1% (inactive)
Cc1sc2ncnc(Sc3nc4ccccc4[nH]3)c2c1C	-86.6% (active)
O=C1/C(=C/c2ccccc2)CN(C(=O)C(Cl)Cl)C/C1=C\c1ccccc1	-32.8% (active)
NC(=O)c1ccc(NC(=O)c2oc3ccccc3c2-c2cnn(-c3ccccc3)c2)cc1	24.2% [50 µM] (inactive)
CC(=O)Oc1ccccc1C(=O)/C=C/c1cccc([N+](=O)[O-])c1	61.2% (inactive)
BrCc1cccc(C[P+](c2ccccc2)(c2ccccc2)c2ccccc2)c1	-12.4% (active)
C/C(=N\NC(=O)CSc1nc2ccccc2c(=O)n1Cc1ccc(S(N)(=O)=O)cc1)c1ccc(F)cc1	114% (inactive)
O=C(c1nc2ccccc2[nH]1)C1C(c2ccc(Br)cc2)C2CC3CCCC[C@H]3N2[C@@]12C(=O)Nc1cc(Cl)ccc12 (stereo not given in full)	12.5% (inactive)
COc1ccc(CCN2C(=O)/C(=C/c3ccc(C4Oc5ccccc5C5CC(c6ccccc6)=NN54)cc3)SC2=S)cc1 (stereo not given)	118% (inactive)
COc1ccc(C(=O)/C=C/c2ccc(/C=C/c3cc(OC)c(OC)c(OC)c3)cc2)cc1	51.9% (inactive)
Cc1ccc(-c2cc(C(=O)N3N=C(c4ccc(N)cc4)CC3c3ccc(Cl)cc3)c3ccccc3n2)cc1 (stereo not given)	14.1% (inactive)
CC1=NOC(=O)/C1=C\c1ccc(O)cc1	103% (inactive)
COc1ccc(OC)c(NC(=O)c2cc3oc4ccccc4c3cc2O)c1	96.9% (inactive)
C=C(C)[C@@H]1CC[C@]2(C(=O)NCCCCCN(CCC#N)CCC#N)CC[C@]3(C)[C@H](CC[C@@H]4[C@@]5(C)CCC(=O)C(C)(C)[C@@H]5CC[C@]43C)[C@@H]12	103% (inactive)
CC1=CC(=O)c2cccc(NC3=NCCO3)c21	107% (inactive)
CC(C)CC1NC(=O)C(CC(C)C)N(CO)C1=O (stereo not given)	99.3% (inactive)
COc1ccc(C2c3sc4c(F)cccc4c3Oc3nc[nH]c(=O)c32)cc1 (stereo not given)	54.6% (inactive)
OCC1OC(OC2C(O)C(CO)OC2(CO)OC2OC(CO)C(O)C(O)C2O)C(O)C(O)C1O (stereo not given)	112% (inactive)
COc1cc(/C=C2\CCCC3=C2N=C2SC=NN2C3c2cc(OC)c(OC)c(OC)c2)cc(OC)c1OC (stereo not given)	18.1% (inactive)

From PubChem BioAssay (NCI)
